Test results reported in PubChem BioAssay AID624296 (National Center for Advancing Translational Sciences (NCATS), 2012).
Hit rate of the full screen: of about 350,000 compounds, about 9,900 (2.8%) were called active. A call without a number means that no potency is given here. Not shown: some 15% with an inconclusive outcome. Calls come from the whole dose curve; as a rule, active = well fitted activation curve with a large enough effect; inconclusive = small, poorly fitted or top-dose-only effect; inactive = no such curve, though single readings can be large or run the other way. Only a selection was taken, and actives are over-represented in it overall.

Assay: A quantitative high throughput screen for small molecules that induce DNA re-replication in MCF 10a normal breast cells. Note: nearly all actives have a fitted effect of over 50% in size.
Details: MCF 10A DNA re-replication, Hoechst nuclear intensity, 48 h; series mostly up to 46.1 µM
Potency is the fitted concentration of half-maximal effect.

Row | SMILES | Potency
1 | Cc1ccccc1N1CCN(S(=O)(=O)c2ccc3ccccc3c2)CC1 | inactive
2 | CCN(C(=O)COC(=O)c1ccccc1O)c1cccc2ccccc12 | inactive
3 | NC(=O)C1(Nc2ccc([N+](=O)[O-])cc2)CCCC1 | inactive
4 | COc1nc(-c2ccc(Cl)cc2)ccc1-c1noc(-c2cccs2)n1 | 6.51 µM (active)
5 | O=C(Nc1cccc(S(=O)(=O)NC2=NCCC2)c1)c1ccc(F)cc1F | inactive
6 | Cc1nc(SCC(=O)NC2CCCCC2C)c(C#N)c(C)c1C (centres undefined) | inactive
7 | COc1ccccc1CNC(=O)c1cc(=O)c2ccccc2o1 | inactive
8 | COc1ccc(NC(=O)COC(=O)c2n[nH]c3ccccc23)c(OC)c1 | inactive
9 | CCCC1=Nc2cc(C(=O)NCc3ccco3)ccc2Sc2ccccc21 | 8.2 µM (active)
10 | CCCC(=O)Nc1ccc(C(=O)N/N=C/c2ccc[nH]2)cc1 | 16.4 µM (active)
11 | CCC(C)C(N=C1NS(=O)(=O)c2ccccc21)C(=O)N1CCC(C)CC1 (centres undefined) | inactive
12 | COc1ccc(C(C)(C)C)cc1NC(=O)CCN1C(=O)C2CCCCC2C1=O (centres undefined) | inactive
13 | COc1ccc(/C=N/NC(=O)c2ccc3c(c2)OCCO3)c(OC)c1 | inactive
14 | COc1ccccc1C(=O)OCC(=O)Nc1cccc(S(=O)(=O)NC2=NCCCCC2)c1 | 18.4 µM (active)
15 | COC(=O)c1cc(-c2cccs2)nc2ccccc12 | inactive
16 | Cc1cccc(-n2ncc(Cl)c(Cl)c2=O)c1 | 3.26 µM (active)
17 | O=S(=O)(NCc1ccccn1)c1ccc(F)cc1 | inactive
18 | CCC(C(=O)NC1CCCCC1)N(C(=O)c1snc(C(N)=O)c1N)c1ccc(OC)cc1OC (centres undefined) | inactive
19 | CN(C)c1ccc(/C=N/Nc2cc(N3CCOCC3)nc(N3CCOCC3)n2)cc1 | inactive
20 | C/C(CC(=O)Nc1ccc(N(C)C)cc1)=N\NC(=O)c1ccccc1F | inactive
21 | C/C(=N\NC(=O)c1ccoc1C)c1ccccc1O | 7.31 µM (active)
22 | Cc1ccc(-c2csc(C(C#N)=C(O)CN3CCN(C(=O)c4ccco4)CC3)n2)cc1 | inactive

Row | SMILES | Potency
23 | CCCc1nc2c(c(=O)c3ccccc3n2C)c(=O)n1-c1cc(C)cc(C)c1 | inactive
24 | COc1ccc(C(C(O)C(=O)c2c[nH]c3ccccc23)N2CCN(c3ccccc3)CC2)cc1 (centres undefined) | inactive
25 | COc1cccc(NC(=O)COC(=O)c2ccc3ccccc3n2)c1 | inactive
26 | Cn1c(SCC(=O)Nc2nccs2)nnc1-c1cccnc1 | inactive
27 | CC(C)(C)Nc1c(-c2cccs2)nc2ccccn12 | inactive
28 | O=C(NCc1ccccc1)C1=C[C@@H](C2CCCCC2)C[C@@H](OCc2ccc(CO)cc2)O1 | 18.4 µM (active)
29 | O=C(NNC(=O)c1ccc(-n2cncn2)c([N+](=O)[O-])c1)c1ccccc1 | inactive
30 | CC(=O)c1sc(N/N=C/c2ccc(C(C)C)cc2)nc1C | 13 µM (active)
31 | CCN(CC(=O)Nc1ccc(OC)cc1)C(=O)c1ccc(Cl)c(S(=O)(=O)N2CCCC2)c1 | inactive
32 | Cc1c(C(=O)N2CCCc3ccccc32)oc2ccccc12 | inactive
33 | COc1ccccc1C(=O)N1CC2(C)CC1CC(C)(C)C2 (centres undefined) | inactive
34 | Cc1cccc(C(=O)N[C@H](C(=O)NCc2cccs2)C(C)C)c1 | inactive
35 | O=C(/C=C/c1cccc(C(F)(F)F)c1)N1CCN(c2ccccn2)CC1 | 9.2 µM (active)
36 | CCOC(=O)c1ccc(NC(=O)C2CC(=O)N(c3ccc4c(c3)OCCO4)C2)cc1 (centres undefined) | inactive
37 | O=C(Nc1cccc(S(=O)(=O)N2CCCC2)c1)c1cncc(Br)c1 | inactive
38 | Nc1ccccc1SCc1cc([N+](=O)[O-])cc2c1OCOC2 | inactive
39 | CCOC(=O)/C(=C\c1ccc([N+](=O)[O-])cc1)C(=O)c1cc(C(C)=O)c(Nc2ccccc2)s1 | 1.46 µM (active)
40 | O=C(NCc1cccnc1)c1cccnc1Sc1ccc(Cl)cc1 | inactive
41 | CCn1c(SCC(=O)Nc2nccs2)nnc1-c1ccco1 | inactive
42 | COc1cc(/C=N/NC(=O)Cc2ccccc2)cc(OC)c1OC | inactive
43 | CN(C(=O)CSc1cccc[n+]1[O-])C1CCCCC1 | inactive
44 | COc1ccc(NC(=O)/C(N=Nc2cccc(S(=O)(=O)Nc3ccc(SC(F)F)cc3)c2)=C(\C)O)cc1 | inactive

Row | SMILES | Potency
45 | Cc1ccc(N=C2NC(=O)/C(=C/C=C/c3ccco3)S2)cc1C | 7.31 µM (active)
46 | FC(F)(F)c1nnc2ccc(N3CCN(c4ccccc4)CC3)nn12 | inactive
47 | Cc1cc([N+](=O)[O-])c(=O)[nH]c1C | inactive
48 | Cn1cccc1C(=O)OCC(=O)NCCc1ccccc1 | inactive
49 | C=CCn1c(=S)[nH]c2nc3c(cc2c1=O)COC(C)(C)C3 | inactive
50 | N#Cc1cccc(NC(=O)COC(=O)c2ccccc2C(=O)c2ccc(Cl)c([N+](=O)[O-])c2)c1 | 2.91 µM (active)
51 | C[C@@H]1NS(=O)(=O)c2cc(Cl)ccc2O[C@@H]1c1ccccc1 | inactive
52 | CCOC(=O)c1c(CN(C)C)n(-c2ccccc2)c2cc(Br)c(O)cc12 | inactive
53 | O=C(c1ccc(Cl)cc1)c1ccc(OCC(O)CN2CCCCC2)cc1 (centres undefined) | 5.01 µM (active)
54 | CCOC(=O)c1c(-c2ccccc2)oc2ccc(OCC(N)=O)cc12 | inactive
55 | COc1cccc(NC(=O)CN(C)C(=O)/C=C/c2cc(OC)ccc2OC)c1 | inactive
56 | CC(C)OC(=O)CN1C(=O)c2ccccc2C1=O | inactive
57 | COc1cc(/C=N/NC(=O)c2ccccc2)ccc1OS(=O)(=O)c1ccccc1 | inactive
58 | CCOc1cc(N2CCOCC2)c(OCC)cc1NC(=O)c1cc(C)nc2ccccc12 | inactive
59 | N#Cc1ccc(CN2CCN(CC(=O)Nc3ccccc3C(=O)NC3CC3)CC2)cc1 | inactive
60 | CC1=C(C(=O)OCc2ccccc2)C(c2ccc(C(F)(F)F)cc2)NC(=O)N1CCCCCC(=O)O (centres undefined) | inactive
61 | C#CCOCCOCCOCCNc1nc(N2CCOCC2)nc(N2CCN(C(=O)[C@H](Cc3ccc(O)cc3)n3cc(CCO)nn3)CC2)n1 | inactive
62 | CC(OC(=O)c1cc2ccccc2[nH]1)C(=O)N(C)c1ccccc1 (centres undefined) | inactive
63 | Cc1cc(C)n(-c2nnc(N3CCN(c4ccccc4)CC3)nn2)n1 | inactive
64 | COc1cccc(C(=O)Nc2ccc(N3CCN(C(=O)c4ccco4)CC3)cc2)c1 | 20.6 µM (active)
